# Assay outcomes (PubChem)
# hgDAF-12 ag: H. glycines DAF-12 receptor agonists, primary screen, cell-based, luminescence, HEK293, GAL4 fusion, UAS-luciferase. AID 687014, 2013. HEK293 GAL4-hgDAF12 UAS-luciferase reporter, agonist luminescence; normalized to butyrate control. activation, % at 6.8 µM. 370,000 tested, 1.8% active;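 active = activation above a cutoff set at the mean of all screened compounds plus 3 SD, cut at about 10% in these data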;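 also: 0% = DMSO wells and 100% = sodium butyrate wells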
# hcDAF12 agonist: H. contortus DAF-12 nuclear receptor activators, primary screen, cell-based, luminescence, HEK293, lit1-tk-luc reporter. 370,000 tested, 1.4% active. HEK293 hcDAF-12 lit1-tk-luc reporter; 0% DMSO, 100% Δ7-dafachronic acid. activation, % at 6.8 µM;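 active = activation above the mean of all tested compounds plus 3 SD, cut at about 5.5% in these data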;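 also: 100% = response to 3 µM Δ7-dafachronic acid high control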
# DAX1 inh-1: DAX1 (NR0B1) inhibitors, primary screen, cell-based, HEK293, Gal4-DAX1, luciferase luminescence | inhibition, % at 6.75 µM | HEK293 Gal4-DAX1 luciferase reporter | Nuclear receptor subfamily 0 group B member 1 (Homo sapiens), P51843 | AID 504766, 2011 | 340,000 tested, 0.99% active;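 active = inhibition above the mean over all tested compounds plus 3 SD, cut at about 4.2% in these data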;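 also: 0% = DAX1-transfected cells with DMSO and 100% = empty-vector control cells with DMSO; inhibition shows as a rise in luminescence from relieved DAX1 repression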
# ssDAF-12 act: S. stercoralis DAF-12 nuclear receptor activators, primary screen, cell-based, luminescence, HEK293, GRIP1 co-expression, lit1-tk-luc. Nuclear hormone receptor DAF-12 (Strongyloides stercoralis). HEK293 ssDAF-12/GRIP1 lit1-tk-luc reporter; % of 3 µM dafachronic acid response. activation, % at 6.8 µM. 370,000 tested, 1% active. AID 652126, 2013;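 active = activation above the mean over all tested compounds plus 3 SD, cut at about 0.9% in these data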;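 also: 0% = DMSO-only wells and 100% = 3 µM delta7-dafachronic acid wells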
# DAX1 inh-2: DAX1 (NR0B1) inhibitors on StAR promoter, primary screen, cell-based, luminescence, SF-1 (NR5A1), full-length DAX-1; HEK293T StAR-luciferase reporter, SF-1/DAX-1 repression relief; inhibition, % at 6.8 µM; 370,000 tested, 1.1% active; AID 652010, 2013;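 active = inhibition above the mean over all tested compounds plus 3 SD, cut at about 3.6% in these data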;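 also: 0% = DAX-1 cells with DMSO and 100% = cells lacking DAX-1 with DMSO; higher inhibition means more luminescence from relief of DAX-1 repression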
# LXR ag: LXR agonists, Gal4 luciferase reporter, confirmation, counter-screen for hcDAF-12 agonist project, cell-based, luminescence, HEK293, H. contortus campaign | shares compounds with hcDAF12 agonist | HEK293 Gal4-LXR tk-luc reporter, 24 h; normalized: DMSO 0%, positive control 100% | activation, % at 6.8 µM | 3,400 tested, under 10 active;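 active = mean percent activation of the reporter above a cutoff set as the average over tested compounds plus their standard deviation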
# Target sequence (P55055 whole entry, looked up, the tested form may be a part): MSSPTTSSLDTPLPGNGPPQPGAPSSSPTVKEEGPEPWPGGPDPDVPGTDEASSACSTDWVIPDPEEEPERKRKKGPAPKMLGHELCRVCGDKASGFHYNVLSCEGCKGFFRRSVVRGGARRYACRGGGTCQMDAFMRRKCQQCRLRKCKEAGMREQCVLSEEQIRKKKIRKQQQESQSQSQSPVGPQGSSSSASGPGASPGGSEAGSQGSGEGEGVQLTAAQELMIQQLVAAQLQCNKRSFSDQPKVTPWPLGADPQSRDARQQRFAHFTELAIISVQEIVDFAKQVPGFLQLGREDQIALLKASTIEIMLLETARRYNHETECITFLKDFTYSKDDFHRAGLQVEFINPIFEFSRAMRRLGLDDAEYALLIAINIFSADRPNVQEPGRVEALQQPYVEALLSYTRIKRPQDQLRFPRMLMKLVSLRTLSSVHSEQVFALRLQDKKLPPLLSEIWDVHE
# hcDAF12 conf: H. contortus DAF-12 receptor agonists, confirmation, cell-based, luminescence, HEK293, lit1-tk-luc, triplicate; shares compounds with hcDAF12 agonist; HEK293 hcDAF-12 lit1-tk-luc reporter; % of Δ7-dafachronic acid response; activation, % at 6.8 µM; 3,400 tested, 61% active;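 active = mean activation across triplicate tests above the threshold derived from the earlier primary screen, cut at about 5.5% in these data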;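 also: 0% = DMSO only wells and 100% = 3 µM Δ7-dafachronic acid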
# * marks the source's active call; other numbers are inactive results; · = no result shown. Sampled rows, rich in hits. Any-hit rate of the full collection: about 4.1%.
SMILES,hgDAF-12 ag,hcDAF12 agonist,DAX1 inh-1,ssDAF-12 act,DAX1 inh-2,LXR ag,hcDAF12 conf
COc1ccc(-c2nc3ccccc3c(=O)n2CCOc2ccccc2C)cc1,3,6.6*,6.9*,0,0,0,2
N#Cc1ccc(-c2nc3c4ccccc4ccn3c2Cc2ccccc2C(F)(F)F)cc1,9,4,·,0,-2,·,·
CC1CC(C)CN(CCCNC(=O)c2ccc3nc(N4CCCCC4)sc3c2)C1 (centres undefined),3,4,0,-1,2,·,·
O=C(Nc1ccccc1N1CCCCC1)c1ncoc1-c1cccc(F)c1,1,7.0*,1,-1,1,0,2
Cn1c(NC(=S)Nc2ccccc2)nc2ccccc21,11*,7.9*,0,1,2,1,5
COc1ccc(Br)cc1/C=N/N1C(=O)CSC1=S,0,7.1*,-1,0,0,0,4
O=C(N/N=C/c1ccccn1)c1cc(-c2ccccc2Cl)n[nH]1,0,0,1,-1,0,·,·
Nn1c(-c2cccs2)nc2sc3c(c2c1=O)CCCC3,12*,21*,4,2.0*,1,1,11*
CCCc1c2ccccc2nc2ccccc12,-1,-1,1,-1,0,·,·
Cn1c(NC(=O)/C=C/c2ccccc2)cc(=O)n(C)c1=O,2,11*,4.8*,1.3*,1,1,6.3*
O=C1CC(NCCc2ccccc2)C(=O)N1CCc1ccccc1 (centres undefined),1,1,0,-1,0,·,·
CCOc1ccc(NC(=O)COC(=O)CC2CC3CCC2C3)cc1 (centres undefined),-1,-1,0,-1,0,·,·
O=C(Nc1ccccc1Cl)OC1CC2CC1[C@H]1CCCCN1[C@H]2Cc1ccccc1 (some centres undefined),3,1,·,-1,1,·,·
Cc1occc1C(=O)N=Nc1c(O)n(C)c2ccccc12,17*,15*,1,1.0*,3,2,15*
Cc1ccc(S(=O)(=O)NCC(=O)OCC(=O)N2CCN(C(=O)c3ccco3)CC2)cc1C,2,0,0,-1,0,·,·
CC(=O)C1=CCC(c2ccccc2)N(S(=O)(=O)c2ccc(Cl)cc2)C1 (centres undefined),0,-1,·,-1,-3,·,·
Cc1sc(NC(=O)c2cccs2)c(C(N)=O)c1C,9,8.5*,1,0,1,0,6.2*
COc1cc(NC(=O)c2ccccc2)c(C)cc1NC(=O)CSc1nnc(COc2ccccc2)n1Cc1ccco1,-2,1,·,-1,-2,·,·
Cc1cccc(CCNC(=O)Cn2nc(-c3ccccc3)ccc2=O)c1,1,-3,·,0,-1,·,·
N=c1oc2ccccc2cc1-c1nc2ccccc2c(=O)[nH]1,1,8.3*,0,0,2,0,5
COc1ccc(-n2ncc(N(C)n3cccc3)c(Cl)c2=O)cc1,12*,6.8*,2,0,3.9*,1,4
CC1(Cc2ccc(F)c(Cl)c2)C(=O)Nc2c(Cl)cccc21 (centres undefined),7,0,·,0,0,·,·
COc1ccccc1N(Cc1ccccc1)S(=O)(=O)c1cccc(C(=O)Nc2ccc(C(C)=O)cc2)c1,8,12*,1,0,1,0,3
O=C(Nc1ccc2c(c1)OCO2)c1cccs1,12*,6.6*,1,0,3,1,6.1*
O=C(Nc1ccc([N+](=O)[O-])cc1)c1ccc(S(=O)(=O)N2CCCC2)cc1,-3,-3,-2,-2,0,·,·
SMILES,hgDAF-12 ag,hcDAF12 agonist,DAX1 inh-1,ssDAF-12 act,DAX1 inh-2,LXR ag,hcDAF12 conf
c1ccc(-c2cnnc(-c3ccccn3)n2)cc1,5,7.1*,2,-1,2,0,2
COc1cccc2cc(C(=O)Nc3ccccc3C)/c(=N/O)oc12,8,9.2*,2,1,1,0,6.3*
CCOC(=O)c1ccc2c(c1)NCc1cccc(OC)c1O2,13*,6.6*,1,1.1*,1,1,7.9*
CCOC(=O)c1cnn(-c2ncnc3sc4c(c23)CCC4)c1N,2,7.3*,0,1,0,0,4
Cc1ccc(CN2C(=O)C(C)Sc3ccc(C#N)cc32)cc1 (centres undefined),-1,-1,·,-1,-1,·,·
COc1ccccc1-c1noc(-c2ccncc2)n1,5,0,1,-1,0,·,·
COc1ccc(OCc2cc(C(=O)N(C)Cc3nnc(C)o3)no2)c(Cl)c1,10,6.6*,1,0,1,1,3
CCOC(=O)c1[nH]c2ccccc2c1NC(=O)CC(C)(C)C,5,6.8*,-1,0,0,0,5
CC(=O)c1ccc(N2CCN(CC(O)COCc3ccco3)CC2)cc1 (centres undefined),-3,-1,0,-1,0,·,·
Nc1ccc2oc(-c3cccc(Br)c3)nc2c1,·,·,1,·,·,·,·
Cc1oc(-c2ccc(-c3ccccc3)cc2)nc1CN(CCO)C(C)C,14*,7.2*,-2,1.6*,2,2,17*
Cc1ccc(-n2c(C(C)C)nc3oc4ccccc4c(=O)c3c2=O)cc1,12*,12*,6.0*,2.9*,2,1,13*
CCN(CC)C(=O)CC[C@H]1CC[C@]2(CCCN(CC3CC3)C2)O1,-2,-1,·,-1,0,·,·
C[C@H](NC(=O)[C@@H]1CSC2c3ccccc3C(=O)N21)C(=O)NCc1c(F)cccc1Cl (some centres undefined),-1,-2,3,-1,0,·,·
